From PubChem BioAssay AID1063 (University of Pittsburgh Molecular Library Screening Center, 2008)
About 18,000 (9%) of roughly 200,000 compounds were called active. The sample holds actives, similar compounds and a random draw of the others, so the mix is not that of the screen. A number with no mark means an inactive call. No stated cut-off is given here; in the data, active means inhibition above about 50%; inactive means the rest.

assay: Leishmania major promastigote growth inhibition, primary screen (AID 1063); settings: Leishmania major promastigotes, resazurin fluorescence viability; at 10 µM; hits give high values;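 further: promastigotes grown with compound for 44 hours at 28 °C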

Compound | inhibition
CCCn1c(=NC(C)=O)c(C(=O)OCC)cc2c(=O)n3ccccc3nc21 | 7.11%
CCCOc1ccc(C2C(C(=O)c3ccc(C)o3)=C(O)C(=O)N2CCCn2ccnc2)cc1 (stereo not given) | -8.78%
N#C/C=C\Oc1ccc(Cl)cc1N | 67.9% (active)
OCCNCCCCOc1ccccc1F | 19.1%
Cc1ccnc(NC(=O)CCC(=O)N(CC(=O)NCc2ccccc2)Cc2ccco2)c1 | -5.25%
Cc1ccc(-n2[nH]c(C)c(/C=N/N3C(=O)c4cccc5cccc(c45)C3=O)c2=O)cc1 | -6.15%
CCc1ccccc1NC(=O)c1cccs1 | -2.12%
CCOC(=O)C1=C(C)N=c2s/c(=C\C(=O)OC)c(=O)n2C1c1ccc(OC)cc1 (stereo not given) | 18.8%
COc1cccc2cc(/C(C)=N/NC(=O)c3ccco3)oc12 | 31%
CC1=NCCN1S(=O)(=O)c1cccc([N+](=O)[O-])c1 | 0.00784%
Cc1c(CN2CCC(CO)(CCOc3ccccc3)CC2)[nH]c2ccc(Cl)cc12 | 100% (active)
CCN(CC)CCNC(=O)c1ccc(NS(=O)(=O)c2ccc3c(c2)OCCO3)cc1 | -8.8%
Cc1ncc([N+](=O)[O-])n1CCOC(=O)c1ccc(Br)cc1 | 13.8%
COc1ccc(NC(C)=O)cc1NC(=O)CN1CCN(C2c3ccccc3-c3ccccc32)CC1 | 84% (active)
Cc1ccc(/C=N/NC(=O)C(NC(=O)c2ccccc2)c2n[nH]c(=O)c3ccccc23)cc1 (stereo not given) | -1.59%
CCC(c1nnnn1Cc1ccco1)N(CCc1ccccc1)Cc1cc2ccc(OC)cc2[nH]c1=O (stereo not given) | 85.7% (active)
O=C(CSc1nnc2ccc(-c3ccncc3)nn12)N1CCCCC1 | 20.4%
COCCOC(=O)C1=C(C)Nc2nc(C)nn2C1c1ccccc1 (stereo not given) | 1.25%
CNS(=O)(=O)c1ccc(N2CCCC2=O)c([N+](=O)[O-])c1 | -4.3%
COc1ccc(CC2(CO)CCN(Cc3cnn(C)c3)CC2)cc1 | 91.4% (active)
O=C(CCC(=O)NNc1nc2ccccc2c2nc(-c3ccccc3)nn12)NCCCN1CCCC1=O | 1.2%
CCc1cccc2c(C=C(C#N)C#N)cn(CC(=O)N3CCCCC3)c12 | 78% (active)
Cc1ccc(S(=O)(=O)N2CC(=O)Nc3ccccc32)cc1C | 3.05%
Cc1ccc(C)c(Cn2nnc3c(=O)[nH]c(C(=O)Nc4ccc(F)cc4)nc32)c1 | 39%
Cc1nc(SCc2ccc(F)cc2)c([N+](=O)[O-])[nH]1 | -7.82%
